# Test results taken from the supplement of paper PMC3334620.
# The full ranking holds about 33,000 sequences; the median of “E-score (-0.5 to 0.5)” is about -0.021, and the highest 2% start at about 0.32. This is one part of a sample in which the highest values are shown more often than they occur.
# Target: T1, Zap1 (UniProt P47043)
# T1 sequence: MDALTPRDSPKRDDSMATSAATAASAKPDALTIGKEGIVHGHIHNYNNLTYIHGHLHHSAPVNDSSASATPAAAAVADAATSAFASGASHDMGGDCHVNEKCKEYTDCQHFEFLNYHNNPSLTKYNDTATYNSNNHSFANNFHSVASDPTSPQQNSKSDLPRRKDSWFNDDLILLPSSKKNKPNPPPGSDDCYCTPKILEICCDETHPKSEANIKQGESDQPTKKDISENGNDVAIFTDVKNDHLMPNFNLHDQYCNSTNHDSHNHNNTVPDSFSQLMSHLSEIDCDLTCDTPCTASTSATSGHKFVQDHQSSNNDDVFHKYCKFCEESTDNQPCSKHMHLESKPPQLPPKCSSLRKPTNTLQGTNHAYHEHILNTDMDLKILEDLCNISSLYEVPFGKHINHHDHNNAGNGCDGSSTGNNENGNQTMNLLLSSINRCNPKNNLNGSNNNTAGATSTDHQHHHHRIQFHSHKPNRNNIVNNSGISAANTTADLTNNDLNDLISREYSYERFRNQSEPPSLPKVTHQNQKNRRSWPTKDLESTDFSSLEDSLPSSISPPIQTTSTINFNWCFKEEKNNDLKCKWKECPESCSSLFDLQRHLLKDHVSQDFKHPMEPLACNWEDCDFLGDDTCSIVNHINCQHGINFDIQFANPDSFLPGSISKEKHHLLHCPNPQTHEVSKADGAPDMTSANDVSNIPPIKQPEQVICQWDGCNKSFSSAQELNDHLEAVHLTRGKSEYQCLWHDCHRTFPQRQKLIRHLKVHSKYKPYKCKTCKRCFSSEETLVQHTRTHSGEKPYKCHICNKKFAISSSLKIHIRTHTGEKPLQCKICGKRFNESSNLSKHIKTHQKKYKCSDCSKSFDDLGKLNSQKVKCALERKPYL
# Assay: PBM E-score (8-mer binding enrichment) (E-score (-0.5 to 0.5)); higher = stronger / more preferred TF binding
# Conditions: protein concentration: 200 nM; construct: GST-full length
# Protocol: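 Universal 'all 10-mer' protein binding microarrays (Agilent AMADID 015681) probed with GST-tagged S. cerevisiae TFs (full-length or DBD) made by in vitro transcription/translation (PURExpress), about 100-200 nM. Bound TF was detected with fluorescent anti-GST. Each ungapped 8-mer (which stands for itself and its reverse complement) is scored by the PBM enrichment score (E-score), a modified Wilcoxon-Mann-Whitney statistic from -0.5 to +0.5, computed with the Universal PBM Analysis Suite. Scale: above 0.35 generally sequence-specific binding.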
row,Sequence,PBM E-score
1,CGGTACAG,0.12
2,AGCCTACT,-0.212
3,GGGGTACC,0.424
4,AGGGTATC,0.364
5,ATTGAATG,0.113
6,ATCCTTCC,-0.306
7,ATTTGTCC,-0.0674
8,ATGGTGAA,-0.0722
9,GAGTGCAA,0.0286
10,GCCATATA,0.0242
11,CTCGATCC,-0.0316
12,AATTAACT,0.0482
13,ATATCAGA,0.0906
14,ACCTCGAT,0.245
15,AGATACCA,0.137
16,ATGAGGTG,0.0386
17,ACGTTAAC,0.0746
18,AATGAATG,0.0096
19,ACCACTAC,0.182
20,CTTTCTTC,-0.0581
21,GAGTTAAC,0.00603
22,AGTGACCC,0.347
23,CATAACTA,0.18
24,ATGGTTCC,0.21
25,AGGTCATC,0.373

row,Sequence,PBM E-score
1,GGAGTTAA,0.029
2,TCATGCGA,-0.00209
3,AGCAGTAT,0.0154
4,AGAACCCG,0.223
5,AGGGTTCG,0.0919
6,ATTTAACA,-0.0688
7,TAGCTCGA,0.0239
8,CCAGTGTA,-0.00071
9,AAGACCGC,0.0669
10,AAAGGGGG,-0.385
11,TACTTGCA,0.0221
12,AAATCTTG,0.0159
13,CGAAGCAG,-0.165
14,ACCCTCCG,0.228
15,ACTGGTTA,0.405
16,CAACCTTG,0.332
17,ACCCAAAA,0.345
18,AGCGCCAG,-0.256
19,AACTTTAT,0.0578
20,ACGTTACG,0.0601
21,CAGGGTTC,0.214
22,AGGGTAAT,0.38
23,CATGCTGG,-0.0654
24,AGATAACC,0.435
25,TAAAGGTA,0.34

row,Sequence,PBM E-score
1,CGGTTGAA,0.221
2,ATTCACTC,-0.105
3,ATCGTGCG,0.158
4,CCTAGAGA,-0.0434
5,CGCCTGAG,-0.0453
6,ATGACCGC,0.302
7,ACAACCCT,0.443
8,CCCCCTCG,-0.135
9,CCTCTGAC,0.139
10,TAAGTTCA,0.0427
11,AAGGTTCG,-0.0644
12,ATTATATA,0.207
13,CCTGGCCC,-0.0746
14,ATCCCCTA,0.0194
15,AAAGGTCG,0.323
16,AAAGTAGT,0.0501
17,GCGGGTCC,-0.0967
18,GGTCCTCA,0.0332
19,TACCAAAA,0.161
20,ACCCTCTC,0.121
21,AACGGTCG,0.114
22,GGTCATTA,0.321
23,CGGTTATC,0.424
24,CAAATTCC,-0.00509
25,AGCACTAC,-0.0779

row,Sequence,PBM E-score
1,CGGGTGTA,0.0123
2,CCGGTACC,0.414
3,CATGTGCA,0.0255
4,CAGGTCAC,0.195
5,GAGAACTC,-0.146
6,CGTCCTCA,-0.162
7,CGCGGTTC,0.181
8,GGTTGTGA,0.374
9,AGAAGTAG,-0.123
10,CCACAAGA,0.0787
11,GTGACCCA,0.389
12,TTATCAAA,0.2
13,AAAGGTAG,0.247
14,ACCTTATG,0.314
15,CAGGTTTA,-0.0228
16,GTCTGGTA,0.146
17,CACTGTAA,0.0817
18,GGTGAACA,-0.231
19,ACATACCT,0.118
20,AACCTTCG,0.305
21,ACCCGTCT,-0.0166
22,ACCCTGTA,0.353
23,GAGCACGA,-0.0755
24,CAGGTTGG,0.0671
25,AAGGTACT,0.33

row,Sequence,PBM E-score
1,ACCGCAAG,0.153
2,ATGAGGAC,-0.0846
3,AGCCTTAA,-0.0565
4,CGTGACGC,-0.134
5,CGGAGTAG,-0.149
6,ACTACCAT,0.269
7,ACCCTGCA,0.394
8,CTGGGGTA,0.269
9,CTGAATGA,0.0581
10,AGCCCTAA,-0.00909
11,CCTGCTCG,-0.0742
12,CCTCGAGG,0.331
13,AGGACCCT,0.226
14,ATGGGTAC,0.328
15,CTAGTAGC,-0.168
16,AGTGTCGA,0.127
17,GTCGTAAC,0.256
18,AATAACGC,-0.0593
19,GCGTTGAC,-0.0667
20,ACCAATCG,0.0293
21,TGCGCACA,-0.037
22,TCTGAGAA,-0.0814
23,CCTCTCAC,-0.0256
24,CGCGGCAG,-0.049
25,CAGCAAGC,-0.389

row,Sequence,PBM E-score
1,AAGGTTGT,0.384
2,ACGTTACT,0.143
3,GCATAACA,0.0518
4,CCCTTTAG,0.127
5,AACCTGTG,0.207
6,CAACCCTG,0.419
7,ACAGGGTC,0.315
8,AGGGGTAG,0.312
9,AACCCCTG,0.347
10,CACGGGTA,0.237
11,GAAACCCA,0.246
12,CAAGGTTC,0.0224
13,AGAGTAAC,0.108
14,GTGGGTGA,0.0723
15,ATGGTACC,0.392
16,CGGGACAA,-0.0695
17,TGTCATAA,0.184
18,AACCTCTC,0.349
19,AAACCACG,-0.0205
20,AGGGTCGC,0.364
21,ACGTTAAG,-0.0481
22,GAGTGTCA,0.035
23,CTCCATGC,-0.229
24,ACGTAACG,-0.248
25,ATTGGTTA,0.402

row,Sequence,PBM E-score
1,GCTTTGAC,0.0804
2,AATTCTAC,0.104
3,TCGCAACA,-0.0496
4,AGGGGTGA,0.219
5,GTACCCCA,0.35
6,AGCCCTAG,-0.14
7,AGGATTAA,-0.0423
8,CCGGGTTC,0.247
9,AATACCCA,0.158
10,AGCAATGC,-0.0926
11,AGATCGCA,-0.127
12,GGTACCCA,0.411
13,ACCCTAGC,0.247
14,GTAGCACA,0.017
15,CGGTTAGC,0.151
16,CCTCAGAA,-0.0154
17,ATAACCAA,0.437
18,GCGGTAGC,0.0107
19,CTGGTTAC,0.412
20,GGAGTTAC,0.137
21,AGAGACCA,0.121
22,AGATTTGC,-0.0426
